± gives the standard deviation of the averaged measurements.
Test system: Serratia marcescens K904 PosmB-luxCDABE reporter (pMQ747)
Assay: PosmB-lux reporter fold induction (RLU/OD600 relative to no-compound control), highest over Biolog concentrations; higher = stronger Rcs reporter activation
Settings: Biolog plate: PM18; well positions: G1-4; wild type K904; 4 h
Description: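 Serratia marcescens K904 (wild type) or its isogenic ΔrcsB mutant, carrying the Rcs-dependent PosmB-luxCDABE reporter plasmid pMQ747, was grown in LB at OD600 0.1 in Biolog Phenotype MicroArray plates PM11-20 for 4 h at 30-32°C. Each compound is present at 3-4 proprietary concentrations (not stated); per the Fig. S1 legend the value given is the highest fold over those wells. Three independent trials.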

Compound	PosmB-lux reporter fold induction
Oc1cc(Cl)ccc1Oc1ccc(Cl)cc1Cl [triclosan]	1.45 ± 0.61

Same assay, conditions: Biolog plate: PM20; well positions: F1-4; wild type K904; 4 h

Compound	PosmB-lux reporter fold induction
O=c1cc(O)c2ccccc2o1 [4-hydroxyl-coumarin]	2.25 ± 0.64
